SNCA expr inh: reduces expression of the alpha-synuclein gene | HEK-293 SNCA-luciferase knock-in, luminescence, 24 h | Potency, µM (doses to about 57.2 µM), inactives show at the highest dose activity change, negative = inhibition, usual class: inhibitors | 140,000 tested, 0.17% active | AID 1671194;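 also: potency is read from the fitted curve at half-maximal effect; plate controls were DMSO cells for no effect and cell-free wells for full effect; nearly all actives have a fitted effect of over 45% in size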
KDM5B inhibitor: blocks human KDM5B histone demethylase activity; Q9UGL1; KDM5B demethylase, FDH-coupled NADH fluorescence (FDH is formaldehyde dehydrogenase); Potency, µM (doses to about 57.7 µM), actives largely listed as inhibitors; 220,000 tested, 2.6% active; AID 1347165; also: potency is read from the fitted curve at half-maximal effect; 0% is about no effect; nearly all actives have a fitted effect of over 70% in size
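Compound dilutions met 200 nM (final) KDM5BΔAP for 10 min at room temperature before substrate addition. The substrate mix held 12.5 µM H3K4me3 with cofactors 25 µM α-ketoglutarate and 50 µM Fe²⁺. NADH signal gain over 30 min defined activity.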
HEK293 viab: reduces viability of HEK-293 SNCA reporter cells. HEK-293-SNCA-luc viability, GF-AFC fluorescence, 24 h. Potency, µM (doses to about 57.1 µM), without a hit: at the highest dose activity change, negative = cytotoxicity, hits mostly cytotoxic. 150,000 tested, 0.12% active. AID 1671193;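 also: potency is read from the fitted curve at half-maximal effect; 0% = DMSO-treated cells and -100% = medium-only wells without cells; nearly all actives have a fitted effect of over 30% in size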
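Cytotoxicity counterscreen: after 24 h compound treatment of genome-edited SNCA-luciferase HEK-293 cells, live-cell protease substrate GF-AFC read by fluorescence after 30 min; activity scaled between DMSO (0%) and medium-only (-100%), curves Hill-fitted.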
IP6K1 inh: IP6K1 kinase inhibition | 140,000 tested, 0.81% active | AID 1645851 | activity change, % (series mostly up to about 58 µM) | Q92551 | IP6K1 kinase, ADP-Glo luminescence, 2 h; active compounds read low; in the data active = activity change below about -25%; also: % is scaled to controls: 0 for no effect and ±100 for the full control effect
Target sequence (Q92551 whole entry, looked up): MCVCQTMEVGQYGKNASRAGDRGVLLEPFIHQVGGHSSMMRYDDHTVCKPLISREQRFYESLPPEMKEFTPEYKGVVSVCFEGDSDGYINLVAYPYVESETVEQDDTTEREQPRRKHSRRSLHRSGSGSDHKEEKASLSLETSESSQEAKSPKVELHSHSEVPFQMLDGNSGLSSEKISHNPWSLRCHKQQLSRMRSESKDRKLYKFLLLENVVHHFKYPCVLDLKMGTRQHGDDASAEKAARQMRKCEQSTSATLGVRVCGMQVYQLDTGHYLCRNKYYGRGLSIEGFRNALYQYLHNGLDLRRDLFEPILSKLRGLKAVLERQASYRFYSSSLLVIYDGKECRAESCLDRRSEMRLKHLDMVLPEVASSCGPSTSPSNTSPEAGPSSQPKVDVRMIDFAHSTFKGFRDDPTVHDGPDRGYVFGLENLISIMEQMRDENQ
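ADP-Glo luminescence measures ADP made by human IP6K1 during a 2 h RT reaction with ATP/IP6 (mix at 1.3 mM/130 uM); top library doses 57.5 and 19.1 uM final.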
Active calls of the source: *; i = inactive; ? = inconclusive; / = no result shown; [ ] = remark or other dose. The list is not random: actives were taken first. Their share in the collection is about 2.8%. Unless noted, calls follow the shape of the dose curve; as a rule, active = well fitted curve in the direction sought with a large enough effect; inconclusive = small, poorly fitted or top-dose-only effect, or another doubt; inactive = no such curve, though single readings can be large; an effect the other way counts as inactive or inconclusive.

SMILES | SNCA expr inh | KDM5B inhibitor | HEK293 viab | IP6K1 inh
CN(C)CC(=O)Nc1ccc2n(c1=O)C[C@H]1C[C@@H]2CN(C(=O)c2ccc(-c3ccccc3)cc2)C1 | -0.4% | i | 7.1% | -4.8
Cc1nc(CN2CC3(CCN(C)C3)c3cc(C(=O)NCCc4ccccc4)ccc32)cs1 (stereo not drawn) | 23.2% | 28.2µM* | -1.9% | 0.1
CCCNC(=O)Cc1csc2nc(C)c(-c3cc(C)n(-c4cccc(C)c4C)n3)c(=O)n12 | -0.3% | ? | -1.6% | 14.1
CCOc1ccc(-c2cc3c(=O)n(CCNC(=O)c4ccc(C)cc4)ccn3n2)cc1 | 106.0% | i | 7.4% | -1.9
Cc1nn(-c2ccccc2)c2c1C(C)N(C1CCCN(C(=O)c3ccc(Cl)nc3)C1)C2=O (stereo not drawn) | / | / | / | 8.0
CN1CCCC2(C1)CN(C)c1ccc(C(=O)NCCc3ccccc3)cc12 (stereo not drawn) | 11.5%[87.6 µM] | 31.6µM* | -0.7%[87.6 µM] | 9.0
Nc1n[nH]c(CNc2cc(-c3ccc(F)cc3)nc3ccnn23)n1 | 1.1% | 28.2µM* | -9.1% | 28.2
CC(C)C(C)(C#N)NC(=O)CNc1cccc(-c2nnnn2C)c1 (stereo not drawn) | / | i | / | /
O=C(CCNc1c(-c2cccc(F)c2)nc2cnccn12)NCC1CCCO1 (stereo not drawn) | 0.4% | 28.2µM* | ? | 3.2
Cn1ncc2c(C(=O)NCc3cccnc3)cc(-c3ccc(Cl)cc3Cl)nc21 | -6.9% | 79.4µM* | -17.0% | -12.0
COc1ccccc1-c1cnc(Nc2ccccc2)c2c1CCO2 | 37.1%[87.6 µM] | ? | 3.6%[87.6 µM] | -20.0
COCCNC(=O)C1(C)CCCc2cnc(Nc3ccccc3)nc21 (stereo not drawn) | -1.8%[87.6 µM] | i | -15.3%[87.6 µM] | 16.5
COC(=O)c1ccccc1S(=O)(=O)N1CCC(C(=O)NCc2ccccn2)CC1 | / | i | / | /
O=C1CC(C(=O)O)C2(CCCCC2)O1 (stereo not drawn) | / | i | / | /
CCCCN(C)Cc1ccc(OCc2ccccc2)c(OC)c1 | / | i | / | /
Cc1ccc(Nc2nc(-c3ccc(S(=O)(=O)N4CCCCC4)cc3)cs2)cc1C | / | i | / | /
Cc1nn2c(c1-c1ccccc1Oc1ccccc1)N(Cc1cccc(C#N)c1)CCC2 | ? | 25.1µM* | ? | 4.5
Cc1nc2scc(CC(=O)NCc3ccco3)n2c(=O)c1-c1cc(C)n(-c2cc(F)ccc2F)n1 | -20.4% | 25.1µM* | 9.1% | -4.9
CNC(=O)NC(NC(=O)c1ccccc1)(C(F)(F)F)C(F)(F)F | / | i | / | /
O=C(CSc1ncc(C(F)(F)F)cc1Cl)c1ccc[nH]1 | / | i | / | /
O=C(c1ccc(-c2cccs2)cc1)N1CCC(C(=O)N2CCCCC2)CC1 | / | / | / | 3.3
CS(=O)(=O)Nc1ccc(C2(C(=O)N3CCN(c4ccccn4)CC3)CCCCC2)cc1 | ? | 22.4µM* | -9.8% | 9.9
CCn1ncc(NC(=O)Cn2ncc3cc(-c4ccc(F)cc4F)ccc32)n1 | -2.2% | ? | -16.1% | 3.2
CC(=O)N1C[C@@H]2CCCN3CCC[C@@H]([C@H]23)[C@H]1CCCC(=O)NCCCN1CCCCC1 | 12.3% | 25.1µM* | -4.3% | 10.2
Cc1noc(C)c1-c1cnc(Nc2cccc(C(F)(F)F)c2)c2c1CCO2 | 0.9%[87.6 µM] | 35.5µM* | -18.8%[87.6 µM] | -14.2
SMILES | SNCA expr inh | KDM5B inhibitor | HEK293 viab | IP6K1 inh
O=C(NCCN1CCOCC1)c1ccc(-c2ccc(N3CCCCC3)nc2)cc1 | 18.9% | 28.2µM* | -23.2% | -4.1
CN(C)C[C@@H]1CN(c2ncccn2)C[C@H]1NC(=O)c1cc(F)ccc1Cl | -1.0% | 31.6µM* | 2.8% | 3.9
Cc1cc(C(=O)N2C[C@@H](COCC3CC3)[C@H](c3ccccn3)C2)n[nH]1 | -13.1% | i | 0.2% | 1.7
COc1ncccc1-c1cc(C(=O)NCc2c(C)cc(C)[nH]c2=O)c2c(c1)N(C)CCO2 | 22.9%[87.6 µM] | 35.5µM* | 1.4%[87.6 µM] | -12.6
Cc1nc(CNC(=O)c2ccc3oc(-c4cccc(F)c4)nc3c2)cs1 | 120.4% | 20µM* | 1.7% | 14.3
O=C(c1n[nH]c2c1CCCCCC2)N1CCc2c(nc3cc(-c4ccccc4)[nH]n3c2=O)C1 | -0.8% | ? | 12.0% | 53.9
O=C(CCC1CCN(c2cc(NC3CC3)ncn2)CC1)NCc1ccccc1Cl | 8.91µM* | i | 7.4% | 15.2
Cc1cccc(CN2CCN(S(=O)(=O)c3cnn(C)c3)CC2)c1 | / | i | / | /
Cc1cn2nc(C(=O)NC3CCc4ccccc43)cc2c(N2CCCC2)n1 (stereo not drawn) | 7.9% | 14.1µM* | 1.5% | -2.7
CC1(CNc2ccccc2)COc2ccc(C(=O)NCCc3ccccn3)cc2N1 (stereo not drawn) | 34.1%[87.6 µM] | 22.4µM* | 4.8%[87.6 µM] | -14.8
FC(F)(F)CN1CCNCC1 | / | i | / | /
CCCCN(CC)C(=O)c1cc2c(C)cc(C)c(C)c2[nH]1 | / | i | / | /
COc1ccccc1-c1cc(NCc2ccncc2)c2onc(C)c2n1 | 41.5%[87.6 µM] | 28.2µM* | 9.2%[87.6 µM] | -19.7
C=CC[N+](C)(C)CC(=O)OC1CC2CCC1(C)C2(C)C (stereo not drawn) | / | i | / | /
CSc1ccc(CNC(=O)c2cc3c(=O)[nH]c(C)cn3n2)cc1 | 196.0% | i | 11.8% | -14.5
C=CC[C@H]1CC(C)=C[C@H](CC=C)N1Cc1ccc(CN(C)S(C)(=O)=O)o1 | 2.3% | 14.1µM* | 6.0% | 2.6
Cn1cccc1C(=O)N1CCC(Nc2cccnc2)C1 (stereo not drawn) | -5.3% | i | 9.2% | 5.9
COCCNC[C@@H]1C=C(C)[C@H](Cc2nnc(-c3ccc(N(C)C)cc3)o2)C[C@H]1C(C)C | -27.7%[87.6 µM] | 28.2µM* | ? | 1.6
Cc1cccc(C)c1-c1nc(C(=O)N2CCC(C#N)CC2)n2ccccc12 | 0.5% | 100µM* | 0.9% | -23.3
CCCc1noc(-c2cccn3c(CNC(=O)c4cc(F)ccc4Cl)nnc23)n1 | 0.5% | 25.1µM* | -7.4% | -2.6
CC(C)c1ccc([S+](=O)([O-])c2nnn3c2nc(NCc2ccncc2)c2ccccc23)cc1 | ? | 79.4µM* | -9.7% | -1.7
NC1CCCCN(C(=O)CCc2nc3ccccc3[nH]c2=O)C1 (stereo not drawn) | 14.9% | ? | 0.4% | -6.3
CCN(CC)Cc1cnc2c(C(=O)NC3CCC3)cnn2c1 | 0.0% | ? | -1.4% | -2.4
CC(OC(=O)c1cc(=O)c2cc(Cl)ccc2o1)C(=O)N(C)c1ccccc1 (stereo not drawn) | / | i | / | /
CN(C)c1cccc(C(=O)N2CCN(c3cc(-c4ccc(Cl)cc4)[nH]n3)CC2)c1 | 3.2% | 31.6µM* | -22.5% | 6.6
SMILES | SNCA expr inh | KDM5B inhibitor | HEK293 viab | IP6K1 inh
O=C(NCc1ccccc1)O[C@@H]1CO[C@H]2[C@@H]1OC[C@@H]2Nc1nccc(-c2ccc3c(c2)OCO3)n1 | ? | ? | -16.8% | -4.6
CC(C)CN(CCCNC(=O)CN1C(=O)COc2ccc(S(=O)(=O)N3CCCCCC3)cc21)CC(C)C | 28.2µM* | i | 8.6% | 10.0
CC1=C[C@@H](CO)[C@H](C(C)C)C[C@H]1Cc1nnc(-c2ccc(N(C)C)cc2)o1 | -3.1%[87.6 µM] | 31.6µM* | -23.4%[87.6 µM] | 22.3
Cc1cc(-c2cc3c(n(Cc4cccnc4)c2=O)CCN(C(=O)CCc2ccccc2)C3)ccc1F | -22.7% | 25.1µM* | 2.3% | 8.2
N#Cc1nc(-c2ccc(S(=O)(=O)N3CCCCC3)cc2)oc1NCCCn1ccnc1 | / | i | / | /
Cc1cc(N2CCC3(CCCN(CC4CCC4)C3=O)C2)nc2ccccc12 (stereo not drawn) | ? | 28.2µM* | ? | 4.2
